According to the supplement of paper PMC12494721:
Counter-ions that a name gives are not always drawn. Values without a mark were called inactive.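 How the source made its calls: for the amine columns active = adjusted P below 0.05 in both replicates with a change the same way and a mean fold change under 0.8 or over 1.25; inactive = the rest.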

system: Ruminococcus gnavus DSM 108212; assay: fold change of 2-Phenylethylamine concentration vs plate DMSO controls (fold change (ratio)); higher = more amine produced, active = hit call of the paper (significant change in both replicates, either direction); conditions: incubation time: 27 h, anaerobic, 37 °C
Procedure, shortened: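 Amine values are fold changes relative to DMSO-only wells on the same plate. They derive from 27 h, 37 °C anaerobic mGAM cultures of four gut bacterial strains in 80 µL wells, dosed at 20 µM final, or 50 µM final for sweeteners. Extraction of the whole culture, LC–triple-quadrupole MS in dynamic MRM mode, external calibration curves and within-batch drift correction were used, with 2 biological replicates averaged.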

Row | SMILES | fold change of 2-Phenylethylamine concentration
1 | CC(C)COCC(CN(Cc1ccccc1)c1ccccc1)N1CCCC1 (centres undefined) [Bepridil hydrochloride] (20 µM) | 0.824
2 | C[C@@H]1C[C@H]2[C@@H]3CCC4=CC(=O)C=C[C@]4(C)[C@@]3(Cl)[C@@H](O)C[C@]2(C)[C@@]1(OC(=O)c1ccco1)C(=O)CCl [Mometasone furoate] (20 µM) | 0.898
3 | c1ccc(-c2ccc(C(c3ccccc3)n3ccnc3)cc2)cc1 (centres undefined) [Bifonazole] (20 µM) | 0.927
4 | Cc1ncc([N+](=O)[O-])n1CC(C)O (centres undefined) [Secnidazole] (20 µM) | 0.0431 (active)
5 | CC(=O)[C@H]1CC[C@H]2[C@@H]3C[C@H](C)C4=CC(=O)CC[C@]4(C)[C@H]3[C@@H](O)C[C@]12C [Medrysone] (20 µM) | 1.01
6 | Cc1ccc(C(=O)c2ccc(CC(=O)O)n2C)cc1 [Tolmetin sodium salt dihydrate] (20 µM) | 0.913
7 | COCCOC(=O)C1=C(C)NC(C)=C(C(=O)OC(C)C)C1c1cccc([N+](=O)[O-])c1 (centres undefined) [Nimodipine] (20 µM) | 0.903
8 | CCCCCCCCCCCCCCCCCCCCCC(=O)Nc1ccn([C@@H]2O[C@H](CO)[C@@H](O)[C@@H]2O)c(=O)n1 [Enocitabine] (20 µM) | 0.866
9 | CCN(CCCc1ccccc1)CCCc1ccccc1 [Alverine citrate salt] (20 µM) | 0.782
10 | CN(C)CCCC1(c2ccc(F)cc2)OCc2cc(C#N)ccc21 (centres undefined) [Citalopram hydrobromide] (20 µM) | 0.788
11 | O=C1Nc2ccc(Cl)cc2[C@@](C#CC2CC2)(C(F)(F)F)O1 [Efavirenz] (20 µM) | 0.935
12 | O=C1NS(=O)(=O)c2ccccc21 [Saccharin] (50 µM) | 1.02
13 | O=C(O)CCCC[C@@H]1SC[C@@H]2NC(=O)N[C@@H]21 [Biotin] (20 µM) | 1.06
14 | CC(C)(C(=O)O)c1ccc(C(O)CCCN2CCC(C(O)(c3ccccc3)c3ccccc3)CC2)cc1 (centres undefined) [Fexofenadine hydrochloride] (20 µM) | 0.993
15 | CC(C)[C@H]1CC[C@H](C(=O)N[C@H](Cc2ccccc2)C(=O)O)CC1 [Nateglinide] (20 µM) | 1.05
16 | COc1ccc(CNc2nc(N3CCC[C@H]3CO)ncc2C(=O)NCc2ncccn2)cc1Cl [Avanafil] (20 µM) | 1.01
17 | C#CCN(C)CCCOc1ccc(Cl)cc1Cl [Clorgyline hydrochloride] (20 µM) | 0.974
18 | Cc1cc(-c2ccccc2)nnc1NCCN1CCOCC1 [Minaprine dihydrochloride] (20 µM) | 0.955
19 | c1ccc(CNc2ncnc3nc[nH]c23)cc1 [Aminopurine, 6-benzyl] (20 µM) | 0.856
20 | COc1cccc(N(C)C(=S)Oc2ccc3c(c2)CCCC3)n1 [Liranaftate] (20 µM) | 1.69 (active)

Row | SMILES | fold change of 2-Phenylethylamine concentration
21 | C=CCOc1ccccc1OCC(O)CNC(C)C (centres undefined) [Oxprenolol hydrochloride] (20 µM) | 1.04
22 | C[C@@H](O[C@H]1OCCN(Cc2n[nH]c(=O)[nH]2)[C@H]1c1ccc(F)cc1)c1cc(C(F)(F)F)cc(C(F)(F)F)c1 [Aprepitant] (20 µM) | 0.791
23 | CCOc1ccc(Cc2nccc3cc(OCC)c(OCC)cc23)cc1OCC [Ethaverine hydrochloride] (20 µM) | 0.895
24 | O=C(CCCCC(=O)Nc1c(I)cc(I)c(C(=O)O)c1I)Nc1c(I)cc(I)c(C(=O)O)c1I [Iodipamide] (20 µM) | 0.892
25 | NC(=O)c1cnccn1 [Pyrazinamide] (20 µM) | 0.906
26 | CCN(CC)CCOC(=O)c1ccc(N)cc1 [Procaine hydrochloride] (20 µM) | 0.992
27 | CCCCC(CC)CNC(=N)NC(=N)NCCCCCCNC(=N)NC(=N)NCC(CC)CCCC (centres undefined) [Alexidine dihydrochloride] (20 µM) | 0.0355 (active)
28 | Cc1onc(-c2ccccc2)c1C(=O)N[C@@H]1C(=O)N2[C@@H]1SC(C)(C)[C@@H]2C(=O)O [Oxacillin sodium] (20 µM) | 0.0469 (active)
29 | CC(=O)N[C@@H](CC(C)C)C(=O)O [N-Acetyl-L-leucine] (20 µM) | 1.04
30 | CC(C)CN(C[C@@H](O)[C@H](Cc1ccccc1)NC(=O)O[C@H]1CO[C@H]2OCC[C@H]21)S(=O)(=O)c1ccc(N)cc1 [Darunavir] (20 µM) | 0.837
31 | CN1CCc2cccc3c2[C@H]1Cc1ccc(O)c(O)c1-3 [R(-) Apomorphine hydrochloride hemihydrate] (20 µM) | 1.01
32 | CC(=O)OCC(=O)[C@@]1(O)[C@H](C)C[C@H]2[C@@H]3CCC4=CC(=O)C=C[C@]4(C)[C@@]3(F)[C@@H](O)C[C@@]21C [Dexamethasone acetate] (20 µM) | 0.993
33 | CN(C)CCC(c1ccc(Br)cc1)c1ccccn1 (centres undefined) [Brompheniramine maleate] (20 µM) | 1.14
34 | C#C[C@]1(O)CC[C@H]2[C@@H]3CCC4=C(CCC(=O)C4)[C@H]3CC[C@@]21C [Norethynodrel] (20 µM) | 0.989
35 | CN1CCN(CCCN2c3ccccc3Sc3ccc(S(=O)(=O)N(C)C)cc32)CC1 [Thioproperazine dimesylate] (20 µM) | 1.06
36 | CCN1/C(=C/C=C/C=C/c2sc3ccccc3[n+]2CC)Sc2ccccc21 [Dithiazanine iodide] (20 µM) | 0.699 (active)
37 | O=C(O)/C=C/c1ccc(Cn2ccnc2)cc1 [Ozagrel hydrochloride] (20 µM) | 0.999
38 | C=CCOc1ccc(CC(=O)O)cc1Cl [Alclofenac] (20 µM) | 1.09
39 | CCCCc1nc(Cl)c(CO)n1Cc1ccc(-c2ccccc2-c2nnn[nH]2)cc1 [Losartan] (20 µM) | 1.06
